# Pol III holo inh: DNA polymerase III holoenzyme inhibition. reconstituted DNA polymerase III holoenzyme replication, biochemical. Potency, µM (highest dose often 57.1 µM), for the others: top-dose activity change, negative = inhibition. 0.25% of 71,000 active. AID 603; also: potency is read from the fitted curve at half-maximal effect; % is scaled to controls: 0 for no effect and ±100 for the full control effect
#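 Reconstituted *E. coli* holoenzyme (0.35 nM Pol III, 1 nM beta, 154 nM SSB, 2 nM primase) was preincubated with compound for 15 min at RT. Synthesis on 1.4 nM ssM13Gori ran 35 min, then was stopped with PicoGreen/EDTA and read as dsDNA fluorescence.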
# ERK AVP block: blocks ERK signaling stimulated by vasopressin; HEK293-V1b, vasopressin-stimulated pERK AlphaScreen; Potency, µM (doses to about 57.5 µM), without a hit: top-dose activity, negative = inhibition, most hits filed as inhibitors; 0.99% of 72,000 active; also: potency is read from the fitted curve at half-maximal effect; % is scaled to controls: 0 for no effect and ±100 for the full control effect; nearly all actives have a fitted effect of over 55% in size
#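 V1b-HEK293 cells; cpd 30 min 37C; 25 nM vasopressin 5 min; lyse 10 min; AlphaScreen beads 5 hr RT. Normalized to DMSO basal and 25 nM vasopressin; AC50 by Hill fit.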
# Tau filament bind: binders of human tau filaments; P10636; recombinant tau filaments, thioflavin S fluorescence, 15 h; filaments grown with octadecylsulfate alongside compound; Potency, µM (highest dose often 57.1 µM), inactives show at the highest dose activity change, negative = inhibition; 2% of 71,000 active;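 also: potency is read from the fitted curve at half-maximal effect; % is scaled to controls: 0 for no effect and ±100 for the full control effect; actives lower thioflavin S fluorescence by blocking filaments or displacing dye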
# Target sequence (P10636 whole entry, looked up): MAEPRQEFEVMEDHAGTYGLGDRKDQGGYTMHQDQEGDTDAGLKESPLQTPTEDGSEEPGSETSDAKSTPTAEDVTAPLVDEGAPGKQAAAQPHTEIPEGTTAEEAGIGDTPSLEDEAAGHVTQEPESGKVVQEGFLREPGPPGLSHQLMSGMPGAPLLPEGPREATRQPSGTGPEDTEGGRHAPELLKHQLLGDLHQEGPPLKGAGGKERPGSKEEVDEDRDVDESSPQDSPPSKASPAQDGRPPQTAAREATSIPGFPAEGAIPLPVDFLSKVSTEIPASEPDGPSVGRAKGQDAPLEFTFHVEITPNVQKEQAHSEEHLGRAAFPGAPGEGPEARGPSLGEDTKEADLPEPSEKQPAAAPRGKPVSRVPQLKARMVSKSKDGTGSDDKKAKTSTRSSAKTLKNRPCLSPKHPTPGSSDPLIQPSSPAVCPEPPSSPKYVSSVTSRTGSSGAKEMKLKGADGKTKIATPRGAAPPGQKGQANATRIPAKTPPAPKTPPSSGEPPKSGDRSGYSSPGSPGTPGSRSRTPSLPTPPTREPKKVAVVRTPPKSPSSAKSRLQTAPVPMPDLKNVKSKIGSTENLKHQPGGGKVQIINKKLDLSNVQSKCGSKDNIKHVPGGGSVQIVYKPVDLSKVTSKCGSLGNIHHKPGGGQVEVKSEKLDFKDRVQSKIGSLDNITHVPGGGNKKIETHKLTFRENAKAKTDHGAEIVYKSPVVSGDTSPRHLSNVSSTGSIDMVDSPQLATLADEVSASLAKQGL
#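 Recombinant tau protein (human, 1 uM final) plus 30 uM ODS in HEPES pH 7.4 with NaCl, DTT and thioflavine S. Compound present from the start; fluorescence at 510 nm after 15 h, 37 C.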
# p53ts 32C kill: cytotoxicity in p53ts cells at permissive temperature | Potency, µM (titrated, usually from 46.1 µM), for inactives: top-dose activity change, negative = cytotoxicity, hits mostly cytotoxic | H1299-p53A138V at 32C, ATP luminescence viability, 24 h | 0.93% of 130,000 active | AID 924;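 also: potency is read from the fitted curve at half-maximal effect; 0% = DMSO and -100% = full killing by reference compound; nearly all actives have a fitted effect of over 55% in size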
#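 Viability by ATPlite luminescence after 24 h compound treatment (up to 46 uM) at the permissive 32C. Cells are H1299 carrying p53 A138V. Scale runs from DMSO basal to 100 uM tamoxifen as full kill; AC50 from Hill fits.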
# p53ts 39C tox: p53ts cell cytotoxicity, nonpermissive temperature; 1.5% of 130,000 active; AID 902; Potency, µM (highest dose often 46.1 µM), without a hit: top-dose activity change, negative = cell killing, actives largely listed as cytotoxic; H1299-p53A138V viability at 39C, ATP luminescence, 24 h; also: potency is read from the fitted curve at half-maximal effect; % is scaled to controls: 0 for no effect and ±100 for the full control effect; nearly all actives have a fitted effect of over 55% in size
# TsaE inh: displaces an ADP probe from E. coli YjeE (TsaE); purified YjeE enzyme, qHTS inhibition assay; Potency, µM; 0.05% of 71,000 active; AID 605
#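 Purified YjeE (10 uM) with BODIPY Texas Red-labeled ADP probe (2 uM); compounds pin-transferred, 15 min at room temperature. Binding inhibition read as decreased fluorescence polarization; ADP titration as control.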
# * marks the source's active call; other numbers are inactive results; i = inactive; ? = inconclusive; . = no result given; ! = not active in a repeat; [ ] = another dose, or the depositor's remark. Sampled rows, rich in hits. Any-hit rate of the full collection: about 3.2%. Calls follow the shape of the dose curve; as a rule, active = well fitted curve in the direction sought with a large enough effect; inconclusive = small, poorly fitted or top-dose-only effect, or another doubt; inactive = no such curve, though single readings can be large; an effect the other way counts as inactive or inconclusive.
SMILES,Pol III holo inh,ERK AVP block,Tau filament bind,p53ts 32C kill,p53ts 39C tox,TsaE inh
COc1cc2c(cc1OC)-c1cc(N3CCCc4ccccc43)nc(=O)n1CC2,-16%,20µM*,50%,10%,-5%,i
Cc1cc(C)c2sc(N(Cc3cccnc3)C(=O)CCS(=O)(=O)c3ccccc3)nc2c1,.,.,.,-1%,16µM*,.
COc1ccc(C2C(=O)N(C3CCC(C)CC3)CC(=O)N2Cc2ccc(C)cc2)cc1OC (stereo not given),.,.,.,7%,-12%,.
Cc1ccccc1-c1ccc(Nc2ccc(N3CCOCC3)cc2)nn1,1%,?,16µM*,-11%,-6%,i
CCc1ccc(CNC(=O)c2ccc3c(c2)nc2n3CCCCC2)cc1,.,.,.,-21%,-11%,.
O=C(C[N+]12CN3CN(CN(C3)C1)C2)c1ccc(-c2ccccc2)cc1,-8%[11.4 µM],5%[11.5 µM],3.2µM*,12%[9.22 µM],7%[9.22 µM],i
CCc1nnc(NC(=O)c2nc(S(=O)(=O)Cc3ccc(C)cc3)ncc2Cl)s1,.,.,.,16µM*,6.3µM*,.
N#Cc1cccc(NC(=O)Cn2nc(Cc3ccncc3)c3ccccc3c2=O)c1,.,.,.,-4%,-19%,.
CC1CCCCN1c1nc(-c2ccncc2)nc2ccccc12 (stereo not given),-1%,32µM*,20%,11%,15%,i
CC(C)Oc1ccc(C(=O)Nc2ccc(N3CCCC3)cc2)cc1,1%[11.4 µM],-12%,2µM*,-17%,3%,i
Cc1cc(C)cc(NC(=O)Cn2nnc(C(=O)Nc3cc(C)cc(C)c3)c2N)c1,.,.,.,-13%,?,.
CC(C)=CCNc1ncnc2c1c(C#N)cn2[C@H]1O[C@@H](CO)[C@@H](O)[C@@H]1O,-12%[11.4 µM],5%[11.5 µM],1%[11.4 µM],9%[9.22 µM],8%[9.22 µM],i
CCN1CCN(c2cc(C)c3cc(NC(=O)c4ccncc4)ccc3n2)CC1,-6%,-17%,16µM*,-10%,20%,i
Cc1nn(Cc2ccc(Cl)c(Cl)c2)c(C)c1NC(=O)c1cc(-c2ccc3c(c2)OCO3)on1,4%,-20%,i,20µM*,?,i
Cc1ccc(CCNS(=O)(=O)c2cc(-c3cc(C)no3)ccc2C)cc1,.,.,.,3%,-6%,.
COc1ccc(N2CCN(Cc3nc4c(c(=O)n(C)c(=O)n4C)n3C(C)C)CC2)cc1,.,.,.,2%,7%,.
Nc1ccc(O)cc1,-18%,-2%,16µM*,.,.,?
COc1cc(/C=C(\C#N)c2nc3ccccc3[nH]2)ccc1OCc1ccc(F)cc1,.,.,.,?,-3%,.
CCOc1cccc(C(=O)Nc2cccc(-c3nc4ncccc4o3)c2C)c1,-6%,13µM*,25%,-5%,6%,i
C=CCSC1=N/C(=C\c2ccc3c(c2)OCO3)C(=O)S1,4%,38%,19%,24%,0%,i
CC(=O)Oc1ccc2c(c1C(C)C)CCC1C(C)(C)CCC[C@@]21C (stereo not given in full),.,10%,.,?,13µM*,.
CC(C)CCn1c(=O)c2sccc2n2c(CCCC(=O)NCCc3ccccc3)nnc12,.,.,.,-4%,3%,.
Nc1ccc(-c2nc3ccc(-c4nc5ccc(N)cc5[nH]4)cc3[nH]2)cc1,.,13µM*,.,-14%,11%,.
CCOc1ccccc1NC(=O)Cn1c(=O)n(-c2ccc(C)c(C)c2)c(=O)c2c(C)c(C(=O)N(C)C)sc21,.,.,.,-3%,13µM*,.
Cc1ccccc1NC(=O)CCNC(=O)Cn1ccc2ccccc2c1=O,.,.,.,-2%,6%,.
SMILES,Pol III holo inh,ERK AVP block,Tau filament bind,p53ts 32C kill,p53ts 39C tox,TsaE inh
C=CCSC1=N/C(=C\C=C\c2ccco2)C(=O)S1,?,?,10µM*,-1%,-7%,i
Cc1ccc2c(c1)c(N1CCCC1=O)c(C(=O)Nc1ccc(F)cc1F)n2C,.,.,.,-5%,32%,.
COc1cc(C)cc2oc(=O)c(CC(=O)NCCc3ccc(Cl)cc3)c(C)c12,.,.,.,-22%,13µM*,.
COC(=O)C(C)Sc1nc2c(c(=O)[nH]c(=O)n2C)n1CCC(C)C (stereo not given),-2%,32µM*,-2%,-6%,1%,i
C=CCn1c(SCC(=O)Nc2ccc(NC(=O)c3ccco3)c(OC)c2)nnc1-c1ccncc1,3%,-17%,13µM*,6%,-6%,i
O=C1NC(=O)c2cc(Nc3ccccc3)c(Nc3ccccc3)cc21,.,32µM*,.,-3%,10%,.
CCOC(=O)c1sc(NC(=O)CN2CCCC2)c(C(=O)OCC)c1C,-7%,-16%,17%,-1%,4%,i
COc1ccc(CNC(=O)Cc2c(C)c3c(cc(C)c4c(C)c(C)oc43)oc2=O)cc1,.,.,.,-1%,3%,.
COc1ccc(C2/C(=C(/O)c3ccccc3)C(=O)C(=O)N2CCO)cc1 (stereo not given),.,.,.,-16%,-4%,.
CCCCOC(=O)Nc1ccc(C(=O)OCCC)cc1,-6%,7%,22%,1%,1%,i
COc1cc(O)cc(/C=C/c2ccccc2)c1,.,-12%,.,?,?,.
Cc1cc(C)c(Cn2c(C(O)c3ccccc3)nc3ccccc32)c(C)c1 (stereo not given),.,.,.,-16%,3.2µM*,.
O=C(NCC1CCCO1)c1c[nH]c2ccc(S(=O)(=O)Nc3cccc(C(F)(F)F)c3)cc2c1=O (stereo not given),.,.,.,8%,-8%,.
Clc1ccccc1-c1nccc(-n2ccnc2)n1,-10%,?,12%,-2%,0%,i
COc1ccc(CCNC(=O)CCCn2c(=O)c3cccn3c3ccc(F)cc32)cc1OC,.,.,.,11%,1%,.
COc1ccc(C)cc1NC(=O)C(Cc1ccccc1)NS(=O)(=O)c1cccs1 (stereo not given),.,.,.,-2%,-14%,.
Cc1ccc2nc(-c3cccc(N)c3)[nH]c2c1,.,.,.,14µM*,11µM*,.
CCOc1ccc(C(=O)Nc2ccc3oc(-c4ccc5ccccc5c4)nc3c2)cc1,.,.,.,6%,7%,.
CCN1/C(=C\C(C)=O)Sc2ccc(OC)cc21,-7%,.,-6%,.,.,i
COc1ccc(CCNC(=O)CSc2nc3nc(C)c(Cc4ccc(C)cc4)c(C)n3n2)cc1OC,.,.,.,4%,-23%,.
COc1ccc(-c2coc3ccc(O[C@@H]4O[C@@H](COC(C)=O)[C@@H](OC(C)=O)[C@@H](OC(C)=O)[C@H]4OC(C)=O)cc3c2=O)cc1,1%,.,?,.,.,i
COc1ccc(C)cc1NC(=O)C1CCC(CNS(=O)(=O)c2ccc3c(c2)CCCC(=O)N3)CC1 (stereo not given),.,.,.,-1%,?,.
CCCCN(C)CCCNC(=O)c1ccc2nc(N3CCCCC3)sc2c1,.,.,.,-7%,-4%,.
CCN(CC)c1ccc2c(c1)oc(=O)c1c(Cl)cc(=O)oc12,2%,?,i,13µM*,13µM*,i
